Assay outcomes from PubChem BioAssay.
CXXC DNA block – blocks binding of human MLL CXXC domain to DNA. Q03164. MLL-CXXC / FITC-HOXA9 DNA fluorescence polarization. Potency, µM (doses to about 115 µM), for the others: at the top dose activity change, negative = inhibition, most hits filed as inhibitors. 290,000 compounds, 0.037% hits. AID 2662; active = well fitted inhibition curve with a large enough effect in the polarisation, with a control signal flat, not every such curve was filed as active; inconclusive = small, poorly fitted or top-dose-only effect, or effect the other way, or a change in a side signal; inactive = no such curve, though single readings can be large or run the other way; the % refers to the polarisation; note: potency is the fitted concentration of half-maximal effect
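Steps: dispense CXXC domain solution (7 uM) → pin compounds or unlabeled HOX-A9 DNA control → 5 min ambient → add FLSN-HOX-A9 solution (50 nM) → spin → 30 min ambient → fluorescence polarization. Tris pH 7.5/NaCl/DTT/BSA buffer.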
Menin-MLL FL inh – displaces fluorescein MLL peptide from human menin. Fluorescence polarization, fluorescein-MLL peptide displacement from menin. FP activity change, % at 61.4 µM. 290,000 tested, under 10 active; active = well fitted curve in the direction sought with a large enough effect in the polarisation, not every such curve was filed as active; inconclusive = small, poorly fitted or top-dose-only effect, or effect the other way, or a change in a side signal; inactive = no such curve, though single readings can be large or run the other way; the % refers to the polarisation; note: % of control where 0% means no effect
PKM2 activator – activators of human pyruvate kinase M2; P14618; purified PKM2, Kinase-Glo ATP luminescence, activation; response scale: 0% is enzyme alone, no compound; Potency, µM (titrated, usually from 57.5 µM), without a hit: at the highest dose activation, usual class: activators; 260,000 compounds, 0.34% hits; active = well fitted activation curve with a large enough effect; inconclusive = small, poorly fitted or top-dose-only effect; inactive = no such curve, though single readings can be large or run the other way; note: potency is the fitted concentration of half-maximal effect; % is set by controls: 0 for no effect and ±100 for the full control effect; nearly all actives have a fitted effect of over 55% in size
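Kinase-Glo luminescence reports ATP generated from ADP (0.1 mM) and PEP (0.5 mM) by purified hPK-M2 after 1 h at room temperature, pH 7.2 imidazole buffer; intermediate enzyme activity allows detecting inhibitors and activators.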
Menin MLL FP TR – menin-MLL binding inhibition, Texas Red mutant peptide | Potency, µM (highest dose often 61.6 µM), without a hit: at the top dose FP activity change, negative = inhibition, most hits filed as inhibitors | AID 1768 | Menin + Texas Red MLL mutant peptide, fluorescence polarization | 270,000 compounds, 0.23% hits; active = well fitted inhibition curve with a large enough effect in the polarisation, with a control signal flat, not every such curve was filed as active; inconclusive = small, poorly fitted or top-dose-only effect, or effect the other way, or a change in a side signal; inactive = no such curve, though single readings can be large or run the other way; the % refers to the polarisation; note: potency is the fitted concentration of half-maximal effect; % of control where 0% means no effect
Active calls of the source: *; ? = inconclusive; nt = no result given; ! = not active in a repeat; [ ] = remark or other dose. Sampled rows, rich in hits. Any-hit rate of the full collection: about 0.41%.

SMILES	CXXC DNA block	Menin-MLL FL inh	PKM2 activator	Menin MLL FP TR
CC(C)(C)C(=O)/C(C#N)=C/c1cccs1	-8%	1	0%	nt
Brc1ccc(NCc2cccc3ccccc23)nc1	7%	-1	7%	?
C[C@@H]1[C@H](O)[C@@H](C)/C=C/C=C/C=C/C=C/C=C/C=C/C=C/[C@H](O[C@@H]2O[C@H](C)[C@@H](O)[C@H](N)[C@@H]2O)C[C@@H]2O[C@](O)(C[C@@H](O)C[C@@H](O)[C@H](O)CC[C@@H](O)C[C@@H](O)CC(=O)O[C@H]1C)C[C@H](O)[C@H]2C(=O)O	0%	6	nt	4%
O=c1cc(CSc2nnc(COc3ccccc3Cl)o2)nc2sccn12	1%	-3	25µM*	?
Cc1cc(-c2csc(NC(=O)c3ccc(=O)[nH]c3)n2)c(C)n1Cc1ccco1	-2%	?	10µM*	nt
CCN(Cc1ccncc1)S(=O)(=O)c1ccc(C(C)=O)cc1	-1%	2	22µM*	-1%
O=C(OCCNc1ncc(C(F)(F)F)cc1Cl)c1ccc(S(=O)(=O)N2CCOCC2)cc1	1%	-2	20µM*	3%
Cc1ccc(-c2nc3cnccn3c2Nc2ccccc2)o1	6%	12	27%	2%[11.7 µM]
O=C1CN(S(=O)(=O)c2ccccc2)CCN1S(=O)(=O)c1ccccc1	5%	4	4.5µM*	1%
C[N+]1(C)[C@@H]2CC(OC(=O)C(O)(c3cccs3)c3cccs3)C[C@H]1[C@@H]1O[C@@H]12 (stereo partly specified)	1%	-4	nt	-1%
Cn1ccs/c1=N\S(=O)(=O)c1ccc(Br)cc1	7%	16	16µM*	-13%
Cc1ccn2c(Nc3ccc4c(c3)OCO4)c(-c3ccccn3)nc2c1	?	?	-6%	35µM*
c1ccc([C@H]2NCCc3c2[nH]c2ccccc32)cc1	nt	-1[11.7 µM]	nt	10%[11.7 µM]
O=C(NC1CCCC1)O[C@@H]1C(=O)c2cc(Br)ccc2O[C@H]1c1ccc2c(c1)OCO2	nt	?	nt	4%
Cc1ccc(Nc2c(-c3ccc(C)o3)nc3cnccn23)cc1	-5%	5	11µM*	-5%
O=S(=O)(Nc1nccs1)c1ccc(NS(=O)(=O)c2cccs2)cc1	2%	-1	4.5µM*	5%
O=C(C[n+]1ccc(CCSc2ccc(F)cc2)cc1)c1ccccc1	32%	?	-7%	18µM*
CCN(CC)c1ccc(N=Cc2ccc(N(CC)CC)cc2O)cc1	?	?	-3%	?
COc1ccc(S(=O)(=O)N(CCO)c2ccccc2CN(C)CC=Cc2ccc(Cl)cc2)cc1	nt	-1	nt	2%
Cn1c(=O)c2c(nc(SCC(=O)Nc3ccccc3)n2C)n(C)c1=O	-3%	0	17%	17%
O=C(Nc1ccc(Cl)cc1)Nc1nnc(CSCc2ccc(Cl)cc2)s1	-19%	0	-10%	7.9µM*
CC(C)n1c(SCC(=O)Nc2ccccc2)nc2c1c(=O)[nH]c(=O)n2C	7%	2	8.9µM*	nt
Cc1ccc(/C=C/C2=CC3(C)CC2(C)C(c2ccc(C)cc2)CC3=O)cc1 (stereo unspecified)	nt	-2[11.7 µM]	nt	10µM*
O=C(Cc1ccc(Cl)cc1)Nc1ccc(NC(=O)c2ccccc2)cc1	4%	-1	-8%	10µM*
Nc1c(CC(=O)O)cccc1C(=O)c1ccc(Br)cc1	1%	5	nt	-2%
SMILES	CXXC DNA block	Menin-MLL FL inh	PKM2 activator	Menin MLL FP TR
CC(=O)c1c(O)cc(O)c(C(C)=O)c1O	-1%	4	-4%	nt
COc1[nH]c(/N=C/c2ccccc2)c(C#N)c1C#N	8%	?	-12%	11µM*
Cc1ccc(/C=c2/sc3nnc(-c4ccccc4Cl)n3c2=O)o1	9%	?	8.9µM*	?
COc1ccc(CC(=O)Nc2cc(=O)n(C)c(=O)n2C)cc1	0%	2	16µM*	5%
CCCCCOC(=O)c1[nH]c2c(c1C)C(=O)CC(c1ccco1)C2 (stereo unspecified)	-1%	1	16µM*	-1%
COC(=O)[C@H](COC(C)(C)C)NC(=O)O[C@@H]1C(=O)c2cc(OC)ccc2O[C@H]1c1cccc(OC)c1	nt	3	nt	-10%
CCCCC/C=C\C/C=C\C/C=C\C/C=C\CCCC(=O)O[C@H](COCCCCCCCCCCCCCCCC)COP(=O)([O-])OCC[N+](C)(C)C	nt	-2	nt	1%
COC(=O)C/C=C\[C@@H](C)[C@@H](/C=N\O[C@@H](C)CN1CCCc2nc(C)c(C)cc21)OC	nt	-5[11.7 µM]	nt	-18%[11.7 µM]
Cc1cc2nc3c(=O)[nH]c(=O)nc-3n(CC(O)C(O)C(O)COP(=O)(O)O)c2cc1C (stereo unspecified)	?	?	nt	3%
O=c1c2c3c(sc2[nH]c(=S)n1Cc1ccco1)CCC3	-8%	12	11µM*	nt
O=S(=O)(c1ccc2c(c1)OCCO2)N1CCN(Cc2ccccc2)CC1	1%	0	7%	-12%
CCN(CC)c1ccc(C=Nc2ccc(N(C)C)cc2)c(O)c1	?	?	-25%	20µM*
CC(=O)N=c1sccn1CC(O)c1ccc(Br)cc1 (stereo unspecified)	-2%	1	-2%	-2%
Cc1ccc(CN(Cc2cccnc2)C(=O)CN2C(=O)COc3ccccc32)o1	1%	2	28µM*	-8%
CC(C)n1cc(/C=C2/SC(=O)N(CC(=O)Nc3ccc4c(c3)OCO4)C2=O)c2ccccc21	14%	2	-5%	7.9µM*
COc1ccc2cc(C#N)c(SCC(=O)NNC(=O)Cc3ccccc3)nc2c1	4%	5	-8%	11µM*
Cc1cc(F)ccc1S(=O)(=O)Nc1ccccc1C(=O)Nc1ccccc1-c1nc2ccccc2[nH]1	6%	14	3%	14µM*
O=C(N/N=C/c1ccncc1)c1ccccn1	-9%	-14	nt	100µM*
Cc1ccc(N2C(=O)CC(Sc3ccccc3C(=O)O)C2=O)c([N+](=O)[O-])c1 (stereo unspecified)	-22%	2	?	?
C[C@H](NC(N)=O)C(=O)N1CCN(S(=O)(=O)c2ccc3ccccc3c2)CC1	9%	5	?	1%
O=[N+]([O-])c1ccc(NCCCNS(=O)(=O)c2ccc(Cl)cc2)c(Cl)c1	1%	-2	14µM*	?
COc1ccc(-c2nc(-c3ccccc3)oc2NC(C)C)cc1	nt	-5	nt	-22%
Cc1nc2sccn2c(=O)c1S(=O)(=O)Nc1cccc(Cl)c1C	nt	0	7.1µM*	2%
CCCN1C(=O)/C(=C/c2c(NCCCOCC)nc3c(C)cccn3c2=O)SC1=S	?	?	-18%	8.9µM*
COc1ccccc1C(=O)Nc1cc(C)on1	-2%	3	-3%	0%
SMILES	CXXC DNA block	Menin-MLL FL inh	PKM2 activator	Menin MLL FP TR
COc1ccc(SCC(CC(C)C)N2CCN(C)CCC2=O)cc1 (stereo unspecified)	nt	0	nt	0%
CSc1nc2ccc(NS(=O)(=O)c3ccc4c(c3)OCCO4)cc2s1	3%	0	16µM*	25%
C[C@@H]1C[C@](C)(C(=O)c2ccco2)C=C1c1ccco1	nt	9	nt	2%
N#Cc1c(-c2cccs2)nc(SCc2ccc(Cl)cc2)[nH]c1=O	-5%	3	32µM*	?
CC(C)C[C@H](NC(=O)[C@@H]1CCCN1C(=O)[C@H](CO)NC(=O)[C@H](Cc1ccccc1)NC(=O)CNC(=O)[C@@H]1CCCN1C(=O)[C@@H]1CCCN1C(=O)[C@@H](N)CCCN=C(N)N)C(=O)O	nt	-1	nt	-2%
CN(C)C(=O)c1ccc(-c2nccc(NCc3cccnc3)n2)cc1	nt	-2	nt	-10%
